Assay outcomes (PubChem BioAssay)
Compounds with a hit are over-represented: about 2.5% of the library has one in this group of screens.
Mcl1 Bid PPI = Mcl-1/Bid interaction inhibition | AID 1021 | TR-FRET Mcl-1/Bid-Dy647 peptide binding, 1536-well | inhibition, % at 21.7 µM | 220,000 compounds, 0.97% hits;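 active = compounds that cut the binding signal by more than half at the single screening dose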;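 also: His-tagged Mcl-1 with europium anti-His antibody binding Bid BH3 peptide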
Mcl-1 Bim block = disrupts Bim peptide binding to human Mcl-1; 190,000 compounds, 0.1% hits; Q07820; Bead-based flow cytometry, Bim peptide-Mcl-1 binding; inhibition, % at 10 µM; in the data active = inhibition above about 40%
Mcl1-Noxa inh = Mcl-1/Noxa interaction inhibition; AID 1022; inhibition, % at 21.7 µM; Q07820; TR-FRET Mcl-1/Noxa peptide binding, 2 h; 220,000 compounds, 1.5% hits;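 active = compounds that cut the protein-peptide binding signal by more than 50% relative to plate controls in a single-dose test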;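 also: His-tagged Mcl-1 with rhodamine Noxa BH3 peptide and terbium anti-His antibody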
14-3-3 Bad inh = disrupts binding of bovine 14-3-3 zeta to phospho-Bad peptide | P63103 | TR-FRET 14-3-3zeta/Dy647-pBad peptide displacement, 1 h | inhibition, % at 21.7 µM | 220,000 compounds, 0.71% hits;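 active = inhibition above about 70%, limit read from the data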
Target sequence (P63103 whole entry, looked up): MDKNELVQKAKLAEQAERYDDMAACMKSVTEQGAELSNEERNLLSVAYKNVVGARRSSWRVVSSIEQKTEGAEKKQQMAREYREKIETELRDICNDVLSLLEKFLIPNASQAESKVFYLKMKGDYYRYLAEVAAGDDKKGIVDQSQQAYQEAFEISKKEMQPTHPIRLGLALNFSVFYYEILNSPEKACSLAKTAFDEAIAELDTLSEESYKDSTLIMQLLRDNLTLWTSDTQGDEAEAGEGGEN
MCL1-BIM inh = inhibitors of human MCL1 binding to BIM-BH3 peptide; GST-MCL1 / FITC-Bim-BH3 fluorescence polarization; inhibition, % at 10.9 µM; 320,000 compounds, 0.68% hits;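 active = inhibition above the mean inhibition of all tested compounds plus 3 SD, set per campaign, cut at about 40% in these data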;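 also: higher means more loss of mP so more displacement of Bim peptide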
A number is an active result.

For N#C/C=C1/NC(=O)c2ccccc2S1 the results were Mcl1 Bid PPI 64.7, Mcl-1 Bim block inactive, Mcl1-Noxa inh inactive, 14-3-3 Bad inh inactive and MCL1-BIM inh inactive.
Screening COc1ccc(-c2[nH]c(-c3ccc(C)cc3)nc2SCC(=O)Nc2nccs2)cc1 returned Mcl1 Bid PPI inactive, Mcl-1 Bim block inactive, Mcl1-Noxa inh inactive, 14-3-3 Bad inh inactive and MCL1-BIM inh inactive.
`CCNc1ccc(S(N)(=O)=O)cc1[N+](=O)[O-]` gave Mcl1 Bid PPI inactive, Mcl-1 Bim block inactive, Mcl1-Noxa inh 51.3, 14-3-3 Bad inh inactive and MCL1-BIM inh inactive.
Screening O=[N+]([O-])c1ccccc1N/N=C\c1ccccc1Cl returned Mcl1 Bid PPI inactive, Mcl-1 Bim block inactive, Mcl1-Noxa inh inactive, 14-3-3 Bad inh inactive and MCL1-BIM inh inactive.
For CN1c2ccccc2C(C)(C)C12C=Nc1c(ccc3ccccc13)O2 (configuration not stated) the results were Mcl1 Bid PPI inactive, Mcl-1 Bim block inactive, Mcl1-Noxa inh inactive, 14-3-3 Bad inh inactive and MCL1-BIM inh 43.
C=CCOc1ccc(/C=C2\SC(=S)N(C(C(=O)O)c3ccccc3)C2=O)cc1 (configuration not stated) was read as Mcl1 Bid PPI inactive, Mcl1-Noxa inh 71.5 and 14-3-3 Bad inh inactive.
For CCN(CC)c1ccc(NC(=O)COc2ccc(N(C)S(=O)(=O)c3cccs3)cc2)cc1 the results were Mcl1 Bid PPI inactive, Mcl-1 Bim block inactive, Mcl1-Noxa inh 65.4, 14-3-3 Bad inh inactive and MCL1-BIM inh inactive.
Cn1c(SCC(=O)N=Nc2c(O)[nH]c3ccccc23)nc2ccccc21 was read as Mcl1 Bid PPI 82.9, Mcl-1 Bim block inactive, Mcl1-Noxa inh inactive, 14-3-3 Bad inh inactive and MCL1-BIM inh inactive.
Screening O=C(COc1ccccc1Cl)Nc1cnn(Cc2ccccc2)c1 returned Mcl1 Bid PPI inactive, Mcl-1 Bim block inactive, Mcl1-Noxa inh inactive, 14-3-3 Bad inh inactive and MCL1-BIM inh inactive.
Screening COC(=O)CSc1nnc(CNc2ccc(F)cc2)o1 returned Mcl1 Bid PPI inactive, Mcl-1 Bim block inactive, Mcl1-Noxa inh inactive, 14-3-3 Bad inh inactive and MCL1-BIM inh inactive.
Screening CC(=O)Oc1ccc2c3c(c(=O)oc2c1C)CCCC3 returned MCL1-BIM inh inactive.
For CC(C)CCN1CCC(n2nccc2NC(=O)C2CCOC2)CC1 (configuration not stated) the results were MCL1-BIM inh inactive.
`CN(C)c1ccc(NS(=O)(=O)c2ccc(Cl)cc2)cc1` gave Mcl1 Bid PPI inactive, Mcl-1 Bim block inactive, Mcl1-Noxa inh 61, 14-3-3 Bad inh inactive and MCL1-BIM inh inactive.
CCn1c(SCC(=O)NC(C)C(C)C)nc2cc(S(=O)(=O)N3CCOCC3)ccc21 (configuration not stated) was read as MCL1-BIM inh inactive.
COc1cccc(CN(C)C(=O)c2cccnc2SC)c1OC was read as Mcl1 Bid PPI inactive, Mcl-1 Bim block inactive, Mcl1-Noxa inh inactive, 14-3-3 Bad inh inactive and MCL1-BIM inh inactive.
`Clc1ccc(C2Nc3cccc4cccc(c34)N2)cc1Cl` gave MCL1-BIM inh inactive.
For CC(NC(=O)CN1C(=O)NC(C)(c2cccc3ccccc23)C1=O)c1ccccc1 (configuration not stated) the results were MCL1-BIM inh inactive.
`COc1ccc2sc3ccccc3c(=O)c2c1` gave Mcl1 Bid PPI inactive, Mcl-1 Bim block inactive, Mcl1-Noxa inh inactive, 14-3-3 Bad inh inactive and MCL1-BIM inh inactive.
For COc1ccc(CNC[C@@H](CCCCN(C)Cc2ccc(OC)cc2)N2C[C@H](c3ccccc3)N(CCc3ccc(Cl)c(Cl)c3)C(=O)C2=O)cc1 the results were Mcl1 Bid PPI inactive, Mcl-1 Bim block inactive, Mcl1-Noxa inh inactive, 14-3-3 Bad inh inactive and MCL1-BIM inh inactive.
Screening CN1C(=O)/C(=C2\SC(=S)N(CCCCCC(=O)O)C2=O)c2ccccc21 returned Mcl1 Bid PPI 96.0, Mcl1-Noxa inh 113.3, 14-3-3 Bad inh inactive and MCL1-BIM inh inactive.
CN(C)c1ccc(NC(=O)C2CCCN(S(=O)(=O)c3ccccc3)C2)cc1 (configuration not stated) was read as Mcl1 Bid PPI inactive, Mcl-1 Bim block inactive, Mcl1-Noxa inh 69, 14-3-3 Bad inh inactive and MCL1-BIM inh inactive.
COc1ccccc1N(Cc1ccccc1)S(=O)(=O)c1cccc(C(=O)O)c1 was read as Mcl1 Bid PPI inactive, Mcl-1 Bim block inactive, Mcl1-Noxa inh inactive, 14-3-3 Bad inh inactive and MCL1-BIM inh inactive.
COc1ccc(CN2CCC(C(=O)N3CCCC(C)C3)CC2)cc1OC (configuration not stated) was read as Mcl1 Bid PPI inactive, Mcl-1 Bim block inactive, Mcl1-Noxa inh inactive, 14-3-3 Bad inh inactive and MCL1-BIM inh inactive.
Screening CC(C)c1ccc(NS(=O)(=O)c2ccc(Cl)nc2)cc1 returned Mcl1 Bid PPI 55, Mcl-1 Bim block inactive, Mcl1-Noxa inh inactive, 14-3-3 Bad inh inactive and MCL1-BIM inh inactive.
